Measurements as given in PubChem BioAssay (NCATS).
Results filed as inconclusive are left out. The source made the active and inactive calls. The call rests on the fitted dose curve; in most records, active means well fitted inhibition curve with a large enough effect; inconclusive means small, poorly fitted or top-dose-only effect; inactive means flat fitted curve, though single readings scatter.

System: CRL-7250
Experiment: qHTS assay to identify novel small-molecules to repurpose for Merkel cell carcinoma treatment (AID 1296009); further: nearly all actives have a fitted effect of over 60% in size
Conditions: MCC and control cell lines, CellTiter-Glo viability, 72 h; series mostly up to 92 µM; activity change, negative = cytotoxicity: at the top concentration
Summary of the method: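 After compound transfer in DMSO, plates were kept 72 hr at 37 degree celsius. Luminescent ATP signal from CellTiter-Glo served as viability measure, normalized against DMSO and no-cell controls.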

Row | Structure (SMILES) | outcome
1 | CC(=O)OC1CC(C(C)(C)O)OC2CCC3(C)OC4=C(C(=O)C=C5C(C)C(OC(C)=O)C6(C)C(C)OC546)C(O)C3C12C (stereo unspecified) | inactive [at 17.4 µM]
2 | C=C1CC[C@@]2(OC1)O[C@H]1CC3[C@@H]4CC=C5C[C@@H](O)C[C@@H](O[C@@H]6OC[C@H](O)[C@H](O)[C@H]6O[C@@H]6O[C@@H](C)[C@H](O)[C@@H](O)[C@H]6O)[C@]5(C)C4CC[C@]3(C)[C@H]1[C@@H]2C (stereo partly specified) | inactive [at 17.4 µM]
3 | COc1cc(O)cc(C)c1C(=O)O[C@H]1[C@@H](OC(C)=O)[C@H](n2ccc(=O)[nH]c2=O)O[C@@H]1CO | inactive [at 17.4 µM]
4 | C=C1CCC2C(C)(C)C(O)CCC2(C)C1CCC(C)CCOC(C)=O (stereo unspecified) | inactive
5 | Cc1ccc(Nc2nnc(-c3ccc([N+](=O)[O-])cc3)o2)cc1Cl | inactive
6 | COc1cc(NC(=O)c2cccc(-n3cc(NC(=O)Nc4cccc(C)c4)cn3)c2)cc(OC)c1OC | inactive
7 | C[C@@H]1CC[C@@]23CC[C@]4(C)[C@@](C=CC5[C@@]6(C)CC[C@H](O)C(C)(C)C6CC[C@]54C)(OC2=O)C3[C@H]1C (stereo partly specified) | inactive [at 17.4 µM]
8 | CC(=O)OC[C@@]12[C@H](O)C[C@@H](C)[C@]3(C[C@@H](c4ccoc4)OC3=O)[C@H]1C[C@H](O)C[C@]21CO1 | inactive [at 17.4 µM]
9 | C=C1CCC2[C@@](C)(C=O)CCC[C@]2(C)[C@H]1CC/C(C)=C/CO (stereo partly specified) | inactive
10 | C=CC1(C)CC2=CCC3C(C)(C(=O)O)CCCC3(C)C2CC1OC(C)=O (stereo unspecified) | inactive
11 | C=C1CCC2(OC1)OC1CC3C4CC=C5CC(O)CC(O[C@@H]6OC[C@@H](O)[C@H](O)[C@H]6O)C5(C)C4CCC3(C)C1(O)C2C (stereo partly specified) | inactive [at 17.4 µM]
